In PubChem BioAssay (NCI):
About 79,000 compounds went through this panel and 15% of them were active in at least one assay; those are over-represented in the sample as a whole. Unmarked numbers belong to inactive results. Calls of active or inactive are those of the source. No stated cut-off is given here; in the data, active means growth inhibition above about 70%; inactive means the rest.

Assays:
[1] = NCI Yeast Anticancer Drug Screen. Data for the rad50 strain (AID 155);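 further: 0% = growth of vehicle-only cultures of the same strain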; conditions: S. cerevisiae rad50 strain growth inhibition, stronger effect = higher value
Method in brief: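 Readout: growth inhibition relative to vehicle-treated cultures. Compound exposure was carried out in a genetically defined yeast strain deficient in DNA damage repair.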

[2] = NCI Yeast Anticancer Drug Screen. Data for the mec2-1 strain (AID 157); conditions: S. cerevisiae mec2-1 strain, stronger effect = higher value
Method in brief: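 Each compound was tested on mec2-1 yeast, a strain altered in DNA damage repair or cell cycle control. Growth inhibition is reported relative to vehicle.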

[3] = NCI Yeast Anticancer Drug Screen. Data for the sgs1 mgt1 strain (AID 161);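 further: 0% = growth of cultures given vehicle only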; conditions: S. cerevisiae sgs1 mgt1 strain, stronger effect = higher value
Method in brief: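 Genetically altered yeast, compound exposure, growth inhibition relative to vehicle.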

[4] = NCI Yeast Anticancer Drug Screen. Data for the cln2 rad14 strain (AID 165);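 further: 0% = growth equal to vehicle treated cultures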; conditions: S. cerevisiae cln2 rad14 strain, stronger effect = higher value
Method in brief: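 Test compounds were added to cln2 rad14 yeast cultures; inhibition of growth was then determined by comparison with vehicle treatment.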

[5] = NCI Yeast Anticancer Drug Screen. Data for the bub3 strain (AID 167); conditions: S. cerevisiae bub3 mutant strain, stronger effect = higher value
Method in brief: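 Readout: yeast growth inhibition, expressed relative to vehicle-only wells. The test organism is a mutant strain from a panel with lesions in DNA repair or checkpoint genes.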

[6] = NCI Yeast Anticancer Drug Screen. Data for the mlh1 rad18 strain (AID 175); conditions: S. cerevisiae mlh1 rad18 strain growth inhibition, stronger effect = higher value
Method in brief: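 Inhibition values reflect reduced growth of mutant yeast versus vehicle-treated controls following compound exposure; the mutations affect DNA damage repair.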

[7] = at 5.0 µM (retest, dose inferred, filed as 0.5)
[8] = at 50.0 µM (retest, dose inferred, filed as 5.0)

SMILES | growth inhibition [1, 7] [%] | growth inhibition [1, 8] | growth inhibition ([1]; at 50.0 µM) | growth inhibition [2, 7] [%] | growth inhibition [2, 8] | growth inhibition ([2]; at 50.0 µM) | growth inhibition [3, 7] [%] | growth inhibition [3, 8] | growth inhibition ([3]; at 50.0 µM) | growth inhibition [4, 7] [%] | growth inhibition [4, 8] | growth inhibition ([4]; at 50.0 µM) | growth inhibition [5, 7] [%] | growth inhibition [5, 8] | growth inhibition ([5]; at 50.0 µM) | growth inhibition [6, 7] [%] | growth inhibition [6, 8] | growth inhibition ([6]; at 50.0 µM)
CN(C)/C(N)=N\c1nc2ccc(Cl)cc2s1 | -13 | 15% | 10.9% | -4 | -17% | 11.4% | -17 | 4% | 8.3% | -20 | -10% | 15.9% | -1 | 12% | -11.1% | -3 | 48% | 9.05%
CC(NNC(=S)N1CCCC1)c1ccccn1 (configuration not stated) | 63 | 97% (active) | 98.8% (active) | 52 | 98% (active) | 98.7% (active) | 63 | 98% (active) | 98.9% (active) | 48 | 98% (active) | 99% (active) | 53 | 98% (active) | 99.2% (active) | 60 | 98% (active) | 98.8% (active)
Cc1ccc(N=Nc2c(C)c(C#N)c(=S)n(C3OC(CO)C(O)C(O)C3O)c2-c2ccccc2)cc1 (configuration not stated) | -8 | -2% | 35% | -5 | 2% | 50.5% | -1 | 12% | 65.2% | 12 | 15% | 46% | -4 | -10% | 42% | -17 | 21% | 68.8%
CCCCC(CC)COP(=O)(OCC(CC)CCCC)OCC(CC)CCCC (configuration not stated) | 0 | 7% | 15.8% | 13 | -7% | 10.6% | 9 | 18% | -2.85% | 0 | -3% | 0.85% | -5 | -11% | -6.75% | -4 | -12% | 29.1%
COc1ccccc1NC(=O)C1=C(C)NC(C)=C(C(=O)Nc2ccccc2OC)C1c1ccc(C2C(C(=O)Nc3ccccc3OC)=C(C)NC(C)=C2C(=O)Nc2ccccc2OC)cc1 | 50 | 86% (active) | 75.8% (active) | 31 | 94% (active) | 81.2% (active) | 37 | 92% (active) | 77.5% (active) | 38 | 77% (active) | 44.2% | 40 | 95% (active) | 85.2% (active) | 41 | 95% (active) | 47.9%
COc1ccc(C2=C(Cl)C(=O)N(c3ccc(O)cc3)C(=O)C2(Cl)Cl)cc1 | 18 | 99% (active) | 57.7% | 13 | 99% (active) | 59.7% | 31 | 99% (active) | 57.2% | 4 | 98% (active) | 58% | 3 | 99% (active) | 47.9% | 15 | 98% (active) | 58.2%
CCOC(=O)/C=C(\NC1CC(OC2C[C@](O)(C(C)=O)Cc3c(O)c4c(c(O)c32)C(=O)c2c(OC)cccc2C4=O)OC(C)C1O)C(=O)OCC (some centres not stated) | 44 | 95% (active) | 68.8% | 28 | 97% (active) | 74.3% (active) | 40 | 95% (active) | 90.5% (active) | 44 | 92% (active) | 88.7% (active) | 43 | 97% (active) | 87.5% (active) | 34 | 96% (active) | 87.5% (active)
COc1ccc(C2COc3cc(OC(C)=O)c(OC(C)=O)cc3C2)cc1 (configuration not stated) | -1 | 93% (active) | 96.1% (active) | 2 | 95% (active) | 95.9% (active) | 1 | 93% (active) | 95% (active) | 4 | 93% (active) | 94.9% (active) | 24 | 96% (active) | 97.1% (active) | -3 | 94% (active) | 96.6% (active)
O=S(=O)(CC(Br)c1ccccc1)CC(Br)c1ccccc1 (configuration not stated) | -3 | -1% | 50.2% | 19 | 41% | 43% | -4 | 0% | 80.9% (active) | -3 | 6% | 40% | 4 | 42% | 63.2% | -3 | 13% | 46.6%
Cc1cc(SCc2ccccc2)cc(C)[o+]1 | -1 | 92% (active) | 17.4% | 18 | 99% (active) | 44.4% | -20 | 88% (active) | 60.1% | -1 | 93% (active) | 55.8% | -2 | 96% (active) | 61.5% | -6 | 96% (active) | 63.7%
NC(=O)C#CC#CC#CCO | 11 | 62% | 92.8% (active) | 24 | 62% | 94.8% (active) | 18 | 78% (active) | 94% (active) | 25 | 39% | 91.8% (active) | 38 | 77% (active) | 93.5% (active) | 19 | 67% | 92.7% (active)
CCCC(O)CNCc1ccc(N(C)C)cc1 (configuration not stated) | -2 | 7% | 30.1% | -3 | 6% | -4.1% | -3 | -29% | 75.6% (active) | 6 | 3% | 63.9% | -1 | 5% | 46.7% | -17 | 16% | 41.8%
CCCCCCCCNC(=O)C(Cl)Cl | 3 | 17% | -6.1% | -27 | 11% | 2.6% | 0 | 10% | 40% | 12 | -11% | -10.6% | 37 | 84% (active) | 70.4% (active) | 4 | 17% | -3.2%
O=c1[nH]n(CCc2ccccn2)c(=O)c(Cl)c1Cl | -5 | -5% | 9.25% | -9 | -1% | 1.95% | -3 | -26% | 12.4% | 2 | 6% | -6.2% | 2 | 7% | -11.2% | -17 | 13% | -17.2%
O=C(O)Cc1ccc2c3c(cccc13)CC2 | 44 | 90% (active) | 88.1% (active) | 12 | 94% (active) | 91.8% (active) | 20 | 78% (active) | 91.2% (active) | 23 | 77% (active) | 90.2% (active) | 16 | 86% (active) | 92.2% (active) | 27 | 91% (active) | 92.8% (active)
O=c1ccn(C2OC(COC(c3ccccc3)(c3ccccc3)c3ccccc3)C(O)C2O)c(=O)[nH]1 (configuration not stated) | 34 | 98% (active) | 90.8% (active) | 27 | 99% (active) | 92.9% (active) | 25 | 99% (active) | 93.3% (active) | 30 | 98% (active) | 92.4% (active) | 38 | 98% (active) | 91.8% (active) | 31 | 98% (active) | 90.3% (active)
O=C(O)C(=O)Cc1ccc(O)cc1 | -18 | -30% | 68.2% | -20 | -25% | 12.7% | -10 | -26% | 57% | -5 | 7% | 49.1% | -24 | -20% | 70.7% (active) | -48 | -69% | 61%
CC(C)(C)OC(=O)CSC#N | 11 | 93% (active) | 67.3% | 16 | 95% (active) | 66.2% | 9 | 96% (active) | 90.5% (active) | 8 | 39% | 3.75% | 12 | 94% (active) | 69.2% | 15 | 92% (active) | 55.5%
O=C1C2C3C=CC(C3)C2C(=NS(=O)(=O)c2ccccc2)C2C3C=CC(C3)C12 (configuration not stated) | -33 | 9% | 84.7% (active) | -2 | 0% | 89.8% (active) | 3 | 14% | 91.4% (active) | -1 | -3% | 22.1% | -2 | 4% | 53% | 28 | 12% | 72.5% (active)
